Assay outcomes (PubChem BioAssay)
In the library only some 1.3% were active in any assay of this set; here they are far more common.
Mito fusion act – mitochondrial division inhibition or fusion activation; S. cerevisiae fusion-defective mutant growth rescue, CellTiterGlo 48 h; Potency, µM (doses to about 46.1 µM), actives largely listed as activators; 320,000 compounds, 0.23% hits; AID 485298; further: nearly all actives have a fitted effect of over 45% in size
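Growth-rescue viability read-out: after 48 h at the non-permissive 37C in glycerol/ethanol YPEG, yeast mitochondrial fusion mutants are measured by CellTiterGlo luminescence; compounds (23 nl pinned per well) restoring growth score as division inhibitors or fusion activators.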
BCR signal inh – inhibitors of chronic active B-cell receptor signaling | ABC-DLBCL IkBa-CBG/CBR reporter, luminescence ratio, 4 h | Potency, µM (highest dose often 46.1 µM), usual class: inhibitors | 340,000 compounds, 0.05% hits | AID 493014; active means well fitted inhibition curve with a large enough effect in the signal ratio, with a control signal flat, not every such curve was filed as active; inconclusive means small, poorly fitted or top-dose-only effect, or effect the other way, or a change in a side signal; the % refers to the signal ratio
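Doxycycline induced both beetle luciferases in TMD8 lymphoma cells; IKK-driven degradation limits the IkappaBalpha-fused green signal, while red luminescence normalises for cell number and nonspecific effects. Compounds tested up to 46 uM, 4 hrs.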
BRCA1 expr act – increases BRCA1 expression; 380,000 compounds, 1.1% hits; MCF7-BRCA1-FFLuc reporter, luminescence, 48 h; response scale: scaled: vehicle 0%, 10 µM genistein 100%; Potency, µM (titrated, usually from 46.1 µM), actives largely listed as activators; further: nearly all actives have a fitted effect of over 80% in size
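MCF7-BRCA1-FFLuc cells, 2000/well in phenol-red-free MEM, attached 2 h then treated 48 h at 37 C. Luciferase luminescence read 15 min after reagent; normalized to genistein maximum activation (10microM) and DMSO, concentration-response fitted.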
TCR activator – activators of T cell receptors; 330,000 tested, under 10 active; primary human leukocytes, anti-CD3, IL-2 HTRF, 48 h; AID 504894; Potency, µM (doses to about 9.22 µM), usual class: activators
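IL-2 release read by HTRF sandwich (Eu cryptate donor, d2 acceptor, 665 nm emission) after 48 hr exposure of primary human leukocytes to compound together with anti-CD3 beads in the absence of co-stimulatory signals.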
IL2 activator – activates IL-2 in a cell-based reporter assay; 360,000 compounds, 0.065% hits; activation, % (series mostly up to about 46 µM); IL-2 activation reporter assay, cell-based qHTS; stimulated with anti-CD3/CD4/CD28 beads; in transgenic mouse T cells; in the data active means activation above about 50%; inconclusive means mostly about 30% to 49%
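Readout is EGFP and DsRed signal by fluorescent plate cytometry after 18 h at 37 degrees C. Transgenic mouse T cells (750/well) received compound for 60 min before bead stimulation (anti-CD3, anti-CD4, anti-CD28); memory T cells served as non-tolerant control.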
PTHR1 ag – activates the human parathyroid hormone receptor PTHR1 | Q03431 | HEK293 GP2 PTHR1 cells, GloSensor cAMP luminescence, 1 h | Potency, µM (top dose mostly 115 µM), usual class: activators | 410,000 compounds, 0.075% hits | AID 743266; further: nearly all actives have a fitted effect of over 55% in size
Target sequence (Q03431 whole entry, looked up): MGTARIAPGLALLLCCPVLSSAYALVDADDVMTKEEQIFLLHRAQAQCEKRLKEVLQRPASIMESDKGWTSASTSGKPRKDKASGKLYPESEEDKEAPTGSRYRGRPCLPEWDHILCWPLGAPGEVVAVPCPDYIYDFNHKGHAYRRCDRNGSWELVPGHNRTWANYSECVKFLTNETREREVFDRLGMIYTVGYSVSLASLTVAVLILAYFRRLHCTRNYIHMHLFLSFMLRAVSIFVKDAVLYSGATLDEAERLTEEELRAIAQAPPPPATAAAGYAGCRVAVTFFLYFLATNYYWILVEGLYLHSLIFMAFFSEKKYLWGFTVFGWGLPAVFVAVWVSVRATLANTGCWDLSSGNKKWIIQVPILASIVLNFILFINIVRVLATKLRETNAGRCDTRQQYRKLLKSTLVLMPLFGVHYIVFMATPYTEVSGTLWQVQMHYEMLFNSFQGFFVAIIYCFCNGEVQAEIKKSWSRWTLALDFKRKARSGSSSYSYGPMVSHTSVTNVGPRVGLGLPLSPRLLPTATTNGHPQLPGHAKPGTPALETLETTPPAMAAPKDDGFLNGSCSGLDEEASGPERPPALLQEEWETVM
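HEK-293-derived GP2 cells expressing PTHR1 and a GloSensor cAMP reporter, 3,000/well, plated overnight, given luciferin plus IBMX (each 0.5 mM as added) for 1 h at 37 °C, then compound for 1 h at 37 °C. Luminescence was read after 15 min at room temperature.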
Hits are given with their value; [ ] = dose if it differs, or a comment. Unless noted, the call rests on the fitted dose curve; in most records, active means well fitted curve in the direction sought with a large enough effect; inconclusive means small, poorly fitted or top-dose-only effect, or another doubt; inactive means no such curve, though single readings can be large; an effect the other way counts as inactive or inconclusive.

For Brc1ccc[n+](CCC2CCCCC2)c1 the results were BRCA1 expr act inactive.
Screening CCCOC(=O)c1cccc(Nc2nc(CCC)cc(=O)[nH]2)c1 returned PTHR1 ag inactive.
CCc1ccc(OC(=O)Nc2ccccc2)cc1 was read as Mito fusion act inactive, BCR signal inh inactive, BRCA1 expr act 2.8µM, TCR activator inactive, IL2 activator inactive and PTHR1 ag inactive.
`CCOc1ccc(-c2cn(-c3ccc(OC)cc3)c(SC)n2)cc1` gave Mito fusion act inactive, BCR signal inh inactive, BRCA1 expr act 11µM, TCR activator inactive, IL2 activator inactive and PTHR1 ag inactive.
COc1cc2nc(NC3CCN(Cc4ccccc4)CC3)nc(N3CCCN(C)CC3)c2cc1OC was read as BRCA1 expr act inactive.
Screening Cc1ccc(-c2nc3ccc(Br)cn3c2Cc2cccc(F)c2)cc1 returned BRCA1 expr act 3.2µM, IL2 activator inactive and PTHR1 ag inactive.
`CC(=O)Nc1nc(COc2ccc3ccccc3c2)cs1` gave Mito fusion act inactive, BCR signal inh inconclusive, BRCA1 expr act inactive[1.84 µM], TCR activator inactive, IL2 activator inactive and PTHR1 ag inactive.
`Nc1c(C(=O)N2CCCC2)sc2nc3c(cc12)CCCCCC3` gave Mito fusion act inactive, BCR signal inh inactive, BRCA1 expr act 4.5µM, IL2 activator inactive and PTHR1 ag inactive.
COC(=O)C1=C(C)NC(C)=C(C(=O)OC)C1c1ccc(N(C)C)cc1 was read as Mito fusion act inactive, BCR signal inh 21µM, BRCA1 expr act inactive, TCR activator inactive, IL2 activator inactive and PTHR1 ag inactive.
Screening Nc1cccc(CCc2nc3cc4ccccc4cc3[nH]2)c1 returned Mito fusion act 20µM, BCR signal inh inconclusive, BRCA1 expr act inactive, TCR activator inactive, IL2 activator inactive and PTHR1 ag inactive.
Screening CCOC(=O)c1[nH]c2ccc(OC)cc2c1C returned Mito fusion act inactive, BCR signal inh inconclusive, BRCA1 expr act inactive, TCR activator inactive, IL2 activator inactive and PTHR1 ag inactive.
Screening Cc1c(C(=O)N2CCc3ccccc3C2)oc2ccc(Br)cc12 returned Mito fusion act inconclusive, BCR signal inh inactive, BRCA1 expr act inactive, TCR activator inactive, IL2 activator inactive and PTHR1 ag inactive.
`Fc1ccccc1CSCc1nc2ccccc2[nH]1` gave Mito fusion act inactive, BCR signal inh inactive, BRCA1 expr act 5.62µM, TCR activator inactive, IL2 activator inactive and PTHR1 ag inactive.
For O=C(c1cc2cc3ccc(Cl)cc3nc2o1)N1CCCCCC1 the results were Mito fusion act inactive, BCR signal inh inactive, BRCA1 expr act 2.2µM, TCR activator inactive, IL2 activator inactive and PTHR1 ag inactive.
Cc1ccc(SCC(=O)Nc2ccc(-c3nc4ccccc4[nH]3)cc2)cc1 was read as Mito fusion act inactive, BCR signal inh inactive, BRCA1 expr act 3.55µM, TCR activator inactive, IL2 activator inactive and PTHR1 ag inactive.
CCCCn1nc(NC(=O)CCC)c2cc3cc(OC)ccc3nc21 was read as Mito fusion act inactive, BCR signal inh inactive, BRCA1 expr act 13µM, TCR activator inactive, IL2 activator inactive and PTHR1 ag inactive.
COc1cccc2oc3cc(C#CC4(O)CCCCC4)ccc3c(=O)c12 was read as Mito fusion act inactive, BCR signal inh inconclusive, BRCA1 expr act inconclusive, TCR activator inactive, IL2 activator inactive and PTHR1 ag inactive.
For OC[C@@H]1CN(Cc2ccccc2)C[C@H](n2cnc3c(Nc4ccccc4)ncnc32)O1 the results were BRCA1 expr act inactive, IL2 activator inactive and PTHR1 ag inactive.
COc1ccc(/C(N)=N/OC(=O)CSc2ccc(C)cc2)cc1 was read as Mito fusion act inactive, BCR signal inh inactive, BRCA1 expr act inactive, TCR activator inactive, IL2 activator inactive and PTHR1 ag inactive.
Screening O=[N+]([O-])c1ccc(O/N=[N+](\[O-])N2CCN(c3ccccc3)CC2)c([N+](=O)[O-])c1 returned BRCA1 expr act inactive.
Screening Cc1ccc2c(C(=O)CNc3nc(C)c(C)s3)c(C)[nH]c2c1 returned BRCA1 expr act inactive.
`CC(=O)Nc1ccc(C(=O)OCc2ccc(F)cc2)cc1` gave Mito fusion act inconclusive, BCR signal inh inconclusive, BRCA1 expr act inactive, TCR activator inactive, IL2 activator inactive and PTHR1 ag inactive.
For CCC(=O)n1nc(-c2ccc(Cl)cc2)nc1SC the results were Mito fusion act inactive, BCR signal inh inactive, BRCA1 expr act 10µM, TCR activator inactive, IL2 activator inactive and PTHR1 ag inactive.
Cn1c(SCC(=O)Nc2ccc(C(=O)O)cc2)nc2scc(-c3ccccc3Cl)c2c1=O was read as BCR signal inh inactive, BRCA1 expr act inactive, TCR activator inactive, IL2 activator inactive and PTHR1 ag inactive.
`Cc1ccc(NC(=O)c2cccs2)cc1` gave Mito fusion act inactive, BCR signal inh inconclusive, BRCA1 expr act 2.2µM, TCR activator inactive, IL2 activator inactive and PTHR1 ag inactive.
Cc1ccc(C)c2sc(N3CCN(C(=O)c4ccc([N+](=O)[O-])o4)CC3)nc12 was read as Mito fusion act 20µM, BCR signal inh inactive, BRCA1 expr act inactive, TCR activator inactive, IL2 activator inactive and PTHR1 ag inactive.
For CSc1ccccc1OCc1cc(C(=O)N(C)Cc2ccc(C)o2)no1 the results were Mito fusion act inactive, BCR signal inh inactive, BRCA1 expr act 11.2µM, TCR activator inactive, IL2 activator inactive and PTHR1 ag inactive.
`CN1CCC/C1=C/C=C1\SC(=S)NC1=O` gave Mito fusion act inactive, BCR signal inh inactive, BRCA1 expr act 10µM, TCR activator inactive, IL2 activator inactive and PTHR1 ag inactive.
`COCC(=O)n1nc(-c2ccc(C)cc2)nc1NCc1ccc(F)cc1` gave Mito fusion act inactive, BCR signal inh inconclusive, BRCA1 expr act 10µM, TCR activator inactive, IL2 activator inactive and PTHR1 ag inactive.
Cc1ccc(Nc2nc(C)cc(C)n2)c(C(=O)O)c1 was read as BCR signal inh inactive and PTHR1 ag inactive.
